According to PubChem BioAssay (NCI):
The panel holds about 83,000 compounds, 20% with a hit somewhere; the sample as a whole holds those more often.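 A percent growth of 40 corresponds to 60% growth inhibition; 0 means no net growth; -100 means all cells died. Active threshold: below 10.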 Calls of active or inactive are those of the source.

Experiments:
Assay in all cases: NCI-60 one-dose screen, 48 h (100 = growth as untreated, 0 = no growth, -100 = all killed)
Conditions in all cases: 10 µM unless noted
SR leukemia = tested on: SR leukemia
RPMI-8226 leukemia = tested on: RPMI-8226 leukemia
OVCAR-8 ovarian = tested on: OVCAR-8 ovarian
OVCAR-5 ovarian = tested on: OVCAR-5 ovarian
OVCAR-4 ovarian = tested on: OVCAR-4 ovarian
SK-OV-3 ovarian = tested on: SK-OV-3 ovarian
IGROV1 ovarian = tested on: IGROV1 ovarian
OVCAR-3 ovarian = tested on: OVCAR-3 ovarian
HS 578T breast = tested on: HS 578T breast
NCI/ADR-RES ovarian = tested on: NCI/ADR-RES ovarian

Measured: growth

CC(C)OCC1CO1 (stereo not given)
inactive: SR leukemia 102% | RPMI-8226 leukemia 113% | OVCAR-8 ovarian 113% | OVCAR-5 ovarian 101% | OVCAR-4 ovarian 115% | SK-OV-3 ovarian 106% | IGROV1 ovarian 110% | OVCAR-3 ovarian 107% | HS 578T breast 104% | NCI/ADR-RES ovarian 109%

Cc1c(Cc2ccccc2)c(=O)oc2c(C)c(OCC(=O)n3nc(C#N)cc3N)ccc12
inactive: SR leukemia 90.3% | RPMI-8226 leukemia 100% | OVCAR-8 ovarian 102% | OVCAR-5 ovarian 104% | OVCAR-4 ovarian 93% | SK-OV-3 ovarian 93.8% | IGROV1 ovarian 103% | OVCAR-3 ovarian 104% | HS 578T breast 99.2% | NCI/ADR-RES ovarian 102%

CC(=O)Nc1nc(C)c(C(=O)NN)s1
inactive: SR leukemia 107% | RPMI-8226 leukemia 120% | OVCAR-8 ovarian 111% | OVCAR-5 ovarian 100% | OVCAR-4 ovarian 118% | SK-OV-3 ovarian 102% | IGROV1 ovarian 95% | OVCAR-3 ovarian 104% | HS 578T breast 86% | NCI/ADR-RES ovarian 98.6%

Nc1ccc(S(=O)(=O)c2ccc(NO)cc2)cc1
active: IGROV1 ovarian 1.89%
inactive: SR leukemia 129% | RPMI-8226 leukemia 106% | OVCAR-8 ovarian 95.6% | OVCAR-5 ovarian 80.4% | OVCAR-4 ovarian 88.6% | SK-OV-3 ovarian 94.2% | OVCAR-3 ovarian 131% | HS 578T breast 97% | NCI/ADR-RES ovarian 90.3%

CCCCCSc1ccc2nc(NC(=O)OCC)sc2c1
active: OVCAR-3 ovarian -7.09%
inactive: SR leukemia 34.9% | RPMI-8226 leukemia 12.8% | OVCAR-8 ovarian 43.6% | OVCAR-5 ovarian 64.3% | OVCAR-4 ovarian 28.7% | SK-OV-3 ovarian 39.1% | IGROV1 ovarian 46.2% | HS 578T breast 14.1% | NCI/ADR-RES ovarian 11.9%

Oc1ccccc1/C=N/N=C\c1ccccc1Cl
inactive: SR leukemia 82.4% | RPMI-8226 leukemia 102% | OVCAR-8 ovarian 95.2% | OVCAR-5 ovarian 115% | OVCAR-4 ovarian 93.4% | SK-OV-3 ovarian 96% | IGROV1 ovarian 70.3% | OVCAR-3 ovarian 84.1% | HS 578T breast 105% | NCI/ADR-RES ovarian 95.2%

CCCCCCCCCCC1OC(C)CC(C)O1 (stereo not given)
inactive: SR leukemia 71.6% | RPMI-8226 leukemia 99.6% | OVCAR-8 ovarian 99.5% | OVCAR-5 ovarian 99.2% | OVCAR-4 ovarian 111% | SK-OV-3 ovarian 103% | IGROV1 ovarian 109% | OVCAR-3 ovarian 98.3% | HS 578T breast 101% | NCI/ADR-RES ovarian 105%

CSC1=Nc2c(c(C)c(-c3ccccc3)n2CCCCl)C2=NC(=O)CN12
inactive: SR leukemia 12.8% | RPMI-8226 leukemia 50.5% | OVCAR-8 ovarian 88.4% | OVCAR-5 ovarian 86.2% | OVCAR-4 ovarian 75.5% | SK-OV-3 ovarian 87.5% | IGROV1 ovarian 47.9% | OVCAR-3 ovarian 85.2% | HS 578T breast 84.6% | NCI/ADR-RES ovarian 58%

CCCCN(CCCC)CCCNc1c2c(nc3ccc(Cl)cc13)CCCC2
inactive: SR leukemia 75.8% | RPMI-8226 leukemia 102% | OVCAR-8 ovarian 102% | OVCAR-5 ovarian 84% | OVCAR-4 ovarian 84.7% | SK-OV-3 ovarian 105% | IGROV1 ovarian 79.5% | OVCAR-3 ovarian 88.9% | HS 578T breast 104% | NCI/ADR-RES ovarian 94.4%

C/C(=N\Nc1cccc(Cl)n1)c1ccccn1
inactive: RPMI-8226 leukemia 20.8% | OVCAR-8 ovarian 20.2% | OVCAR-5 ovarian 23.5% | OVCAR-4 ovarian 10.5% | SK-OV-3 ovarian 22.5% | IGROV1 ovarian 17% | OVCAR-3 ovarian 26.7% | HS 578T breast 58.9%
active: SR leukemia 6.31% | NCI/ADR-RES ovarian 0.96%

COC(=O)C(N)CC(C)C (stereo not given)
inactive: SR leukemia 86.4% | RPMI-8226 leukemia 99.2% | OVCAR-8 ovarian 101% | OVCAR-5 ovarian 108% | OVCAR-4 ovarian 111% | SK-OV-3 ovarian 111% | IGROV1 ovarian 115% | OVCAR-3 ovarian 109% | HS 578T breast 111% | NCI/ADR-RES ovarian 106%

Cc1nn(-c2ccccc2)c(N)c1N=C1NC(=O)/C(=C/c2ccc(Cl)cc2)S1
inactive: SR leukemia 34.1% | RPMI-8226 leukemia 49.5% | OVCAR-8 ovarian 91.6% | OVCAR-5 ovarian 86.6% | OVCAR-4 ovarian 75.2% | SK-OV-3 ovarian 88% | IGROV1 ovarian 104% | OVCAR-3 ovarian 68.8% | HS 578T breast 93.1% | NCI/ADR-RES ovarian 92.2%

COc1ccc(OC)c(Cn2cc3c(c2-c2ccccc2)CCc2cnoc2-3)c1
inactive: SR leukemia 22% | RPMI-8226 leukemia 61.1% | OVCAR-8 ovarian 79% | OVCAR-5 ovarian 90.8% | OVCAR-4 ovarian 77.6% | SK-OV-3 ovarian 48.2% | IGROV1 ovarian 44.7% | OVCAR-3 ovarian 17.9% | HS 578T breast 59.3% | NCI/ADR-RES ovarian 20.5%

CC(=O)OCC1O[C@@H](OC(C)=O)[C@@H](NC(=O)NS(=O)(=O)c2ccccc2)C(OC(C)=O)[C@@H]1OC(C)=O (stereo not given in full)
inactive: SR leukemia 88.9% | RPMI-8226 leukemia 107% | OVCAR-8 ovarian 113% | OVCAR-5 ovarian 108% | OVCAR-4 ovarian 109% | SK-OV-3 ovarian 113% | IGROV1 ovarian 108% | OVCAR-3 ovarian 110% | HS 578T breast 109% | NCI/ADR-RES ovarian 113%

Nc1ccc(S(=O)(=O)Nc2cc(F)cc(F)c2)cc1
inactive: SR leukemia 112% | RPMI-8226 leukemia 106% | OVCAR-8 ovarian 102% | OVCAR-5 ovarian 55.5% | OVCAR-4 ovarian 101% | SK-OV-3 ovarian 104% | OVCAR-3 ovarian 111% | HS 578T breast 92.7% | NCI/ADR-RES ovarian 117%
active: IGROV1 ovarian -22%

COc1cc(-c2nn(-c3ccc(NC(=O)Nc4ccc(Cl)c(Cl)c4)cc3)cc2-c2ccncc2)ccc1Cl
inactive: OVCAR-8 ovarian 29.1% | OVCAR-5 ovarian 72.8% | OVCAR-4 ovarian 36.7% | SK-OV-3 ovarian 62.8% | IGROV1 ovarian 36.9% | OVCAR-3 ovarian 24.1% | NCI/ADR-RES ovarian 16.1%
active: SR leukemia 6.61% | RPMI-8226 leukemia -15.3% | HS 578T breast -26.9%

c1cc[c]([Bi]([c]2ccccc2)[c]2ccccc2)cc1
inactive: SR leukemia 102% | RPMI-8226 leukemia 91% | OVCAR-8 ovarian 101% | OVCAR-5 ovarian 99.3% | OVCAR-4 ovarian 89.3% | SK-OV-3 ovarian 111% | IGROV1 ovarian 107% | OVCAR-3 ovarian 105% | HS 578T breast 100% | NCI/ADR-RES ovarian 98%

CCOC(=O)c1c(C)oc2ncnc(Nc3ccc(NC(=O)Nc4ccc(CC)cc4)cc3)c12
inactive: SR leukemia 81.6% | RPMI-8226 leukemia 95.1% | OVCAR-8 ovarian 112% | OVCAR-5 ovarian 107% | OVCAR-4 ovarian 105% | SK-OV-3 ovarian 88.2% | IGROV1 ovarian 110% | OVCAR-3 ovarian 118% | HS 578T breast 97.7% | NCI/ADR-RES ovarian 97.2%

CC(C)(C)C(=O)CCCCCCCC/C=C/CCCC(O)c1ccco1 (stereo not given)
inactive: SR leukemia 14.3% | RPMI-8226 leukemia 91.7% | OVCAR-8 ovarian 104% | OVCAR-5 ovarian 93.6% | OVCAR-4 ovarian 104% | SK-OV-3 ovarian 116% | IGROV1 ovarian 116% | OVCAR-3 ovarian 126% | HS 578T breast 106% | NCI/ADR-RES ovarian 108%

CC(C)CSc1nc(-c2ccc(F)cc2)c(C#N)c(N2CCCCC2)n1
inactive: SR leukemia 84.3% | RPMI-8226 leukemia 102% | OVCAR-8 ovarian 94% | OVCAR-5 ovarian 90.5% | OVCAR-4 ovarian 97.1% | SK-OV-3 ovarian 99.6% | IGROV1 ovarian 104% | OVCAR-3 ovarian 93% | HS 578T breast 99.4% | NCI/ADR-RES ovarian 88.7%

COc1ccc(CNCCCN2C(=O)c3ccc4c5c(ccc(c35)C2=O)C(=O)N(CCCNCc2ccc(OC)c(OC)c2OC)C4=O)c(OC)c1OC
active: SR leukemia -55.4% | RPMI-8226 leukemia -42.3% | OVCAR-8 ovarian -51.1% | OVCAR-5 ovarian -55.4% | OVCAR-4 ovarian -97.3% | SK-OV-3 ovarian -77.4% | IGROV1 ovarian -79.6% | OVCAR-3 ovarian -91.8% | HS 578T breast -38.2% | NCI/ADR-RES ovarian -36.5%

CCOC(=O)C1=C(C(F)(F)F)NC(=S)NC1CN1C(=O)c2ccccc2C1=O (stereo not given)
active: SR leukemia -89%
inactive: RPMI-8226 leukemia 68.5% | OVCAR-8 ovarian 116% | OVCAR-5 ovarian 95.7% | OVCAR-4 ovarian 117% | SK-OV-3 ovarian 117% | IGROV1 ovarian 104% | OVCAR-3 ovarian 108% | HS 578T breast 109% | NCI/ADR-RES ovarian 112%

COc1ccc(C2=C/C(=C\c3ccc(Cl)cc3)C(=O)NN2C(=S)NN)cc1
inactive: SR leukemia 93% | RPMI-8226 leukemia 86.5% | OVCAR-8 ovarian 94.2% | OVCAR-5 ovarian 112% | OVCAR-4 ovarian 90% | SK-OV-3 ovarian 89.5% | IGROV1 ovarian 107% | OVCAR-3 ovarian 111% | HS 578T breast 96.6% | NCI/ADR-RES ovarian 94.5%

O=c1oc2ccc3ccccc3c2cc1-c1ccnc2[nH]c(=S)[nH]c(=O)c12
inactive: SR leukemia 82.7% | RPMI-8226 leukemia 89.1% | OVCAR-8 ovarian 99.8% | OVCAR-5 ovarian 112% | OVCAR-4 ovarian 117% | SK-OV-3 ovarian 93.1% | IGROV1 ovarian 104% | OVCAR-3 ovarian 107% | HS 578T breast 107% | NCI/ADR-RES ovarian 94.8%

Cc1c(O)c(N=Nc2ccc(C(=O)O)c(O)c2)c2ccccc2c1O
active: IGROV1 ovarian -25.9%
inactive: SR leukemia 85.8% | RPMI-8226 leukemia 106% | OVCAR-8 ovarian 96.9% | OVCAR-5 ovarian 25.5% | OVCAR-4 ovarian 107% | SK-OV-3 ovarian 95.5% | OVCAR-3 ovarian 108% | HS 578T breast 94.7% | NCI/ADR-RES ovarian 110%

COc1cc(OC)c2c(=O)cc(-c3ccccc3)oc2c1
active: IGROV1 ovarian 7.82%
inactive: SR leukemia 31.3% | RPMI-8226 leukemia 77.6% | OVCAR-8 ovarian 103% | OVCAR-5 ovarian 93.7% | OVCAR-4 ovarian 105% | SK-OV-3 ovarian 105% | OVCAR-3 ovarian 104% | HS 578T breast 113% | NCI/ADR-RES ovarian 109%

COc1ccccc1Nc1nnc(COc2ccc(CNC(=O)CCCC/C=C/C(C)C)cc2OC)o1
inactive: SR leukemia 76.1% | RPMI-8226 leukemia 70.7% | OVCAR-8 ovarian 101% | OVCAR-5 ovarian 89.7% | OVCAR-4 ovarian 101% | SK-OV-3 ovarian 107% | IGROV1 ovarian 97.8% | OVCAR-3 ovarian 89.6% | HS 578T breast 98% | NCI/ADR-RES ovarian 89.8%
